Source: the supplement of paper PMC10338343
± gives the standard deviation. The full ranking holds about 8,200 sequences; the median of “pre-steady-state target cleavage rate” is about 0.024, and the highest 2% start at about 1.3. The entries come from a sample that favours the highest values as a whole.

Tested on: MIWI (PIWIL1) piRISC loaded with L1MC piRNA (30 nt)
Assay: pre-steady-state target cleavage rate (min^-1); MIWI and MILI are mouse PIWI proteins and EfPiwi is from a freshwater sponge; tags in brackets are library labels; higher = faster piRNA-guided slicing of the target
Details: guide: L1MC piRNA 5'p-UAACUAAAUACUAUGCAAGCUGUAGGUCCU
Description: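 Cleave-'n-Seq: a library of target RNAs (target site embedded in constant flanks, ACAGCATTCCGCGTTAGTGATATCCG... 5' flank; DNA-blocked outside the site) at 0.1 nM was incubated with 1 nM active mouse MILI or MIWI piRISC (synthetic 5'-monophosphorylated piRNA guide) with or without 500 nM mouse GTSF1 at 33 °C for 1 min to 16 h. Uncleaved targets were sequenced and normalised to non-target controls, and the pooled three trials were fitted to a burst-and-steady-state model to give the pre-steady-state cleavage rate (min^-1; k3 is constrained to at most 1e-4). Sequence is the target site only; target names encode pairing extent (gX:gY) and contiguous / 1-mismatch / 2-mismatch / bulge geometry. Fits with R² ≤ 0 are excluded.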

[1] = auxiliary factor: 500 nM mouse GTSF1
[2] = auxiliary factor: none (no GTSF1)

| Sequence | pre-steady-state target cleavage rate [1] | pre-steady-state target cleavage rate [2] |
| --- | --- | --- |
| UCGACACUACAGCUUGCAUAGUAUUUAGUUA | 0.961 ± 0.061 | 0.0557 ± 0.0088 |
| AGGACCUAACAGCUUGCAUAGUAUUUAGUUA | 1.1 ± 0.059 | 0.0788 ± 0.016 |
| AGGACCUACAGCAUGCAUAGUAUUUAGAAA | 0.577 ± 0.059 | 0.00715 ± 0.0031 |
| UCGACCUGACAGCUUGCAUAGUAUUUAGUUA | 1.25 ± 0.057 | 0.0632 ± 0.011 |
| UCCACCUACAGCUUGCUUAGUAUUUAGUAA | 0.484 ± 0.044 | 0.0103 ± 0.0023 |
| UCCACCUACAGCUUGCAAAGUAUUUAGUUA | 0.937 ± 0.044 | 0.0318 ± 0.0069 |
| UCCUGGAACAGCUUGCAAAGUAAUUAGUUA | 0.545 ± 0.038 | 0.0139 ± 0.0055 |
| ACGACCUACAGCUUGCAUAGUAUUUAGUAA | 1.11 ± 0.042 | 0.0771 ± 0.016 |
| AGGACCUACACCUUGCUUAGUAUUUAGUUA | 1.17 ± 0.057 | 0.046 ± 0.0082 |
| UCCUGGAUCAGCUUGCAUAGUAUUAAGAUA | 0.265 ± 0.05 | 0.00645 ± 0.0033 |
| UCCACCUACAGCUUGCUAUGUAUUUAGAAA | 0.00878 ± 0.0045 | – |
| UCGACCUACAGCAUGGAUAGUAUUUAGUUA | 1.59 ± 0.076 | 0.0294 ± 0.005 |
| UGGACCUUCAGCUUGCUUAGUAUUUAGUUA | 1.49 ± 0.09 | 0.0441 ± 0.011 |
| UGGUCCUACAGCUUGGAUAGUAUUUAGUUA | 1.22 ± 0.038 | 0.0568 ± 0.0069 |
| UCGACCUAUCAGCUUGCAUAGUAUUUAGUUA | 1.61 ± 0.06 | 0.0851 ± 0.018 |
| UCCUGCUACAGCGUGCAUAGUAUUUAGUUA | 1.27 ± 0.074 | 0.0183 ± 0.005 |
| UCCAGCUACAGCUUGCAUAGUAUUAAGUUA | 0.558 ± 0.043 | 0.015 ± 0.0026 |
| UCCUGGAACAGCUUGCAUAGCUAUUUAGUUA | 0.0102 ± 0.0047 | – |
| UGGACCUACAGCUUGCAUAGUAUUUAGUAA | 1.11 ± 0.064 | 0.0627 ± 0.014 |
| AGGACGUUCAGCUUGCAUAGUAUUUAGUUA | 1.35 ± 0.063 | 0.0669 ± 0.01 |
| UCCUGGAACAGCUUGCAUUGUAAUUAGUUA | 0.375 ± 0.032 | 0.018 ± 0.006 |
| UCCUGGUACAGCUAGCAUAGUAUUAAGUUA | 0.378 ± 0.051 | 0.00772 ± 0.0027 |
| AGCUGCUACAGCUUGCAUAGUAUUUAGUAA | 0.977 ± 0.11 | 0.0202 ± 0.0038 |
| AGGACGAUCAGCUUGCAUAGUAUUUAGUAA | 1.02 ± 0.12 | 0.0692 ± 0.015 |
| UCGACCUACACUUGCAUAGUAUUUAGUUA | 1.09 ± 0.045 | 0.0331 ± 0.0076 |
| AGGGACCUACAGCUUGCAUAGUAUUUAGUUA | 1.31 ± 0.086 | 0.102 ± 0.021 |
| UCCUGGAACAGCUUGCAUAAGUAUUUAGUUA | 0.00489 ± 0.0033 | – |

| Sequence | pre-steady-state target cleavage rate [1] | pre-steady-state target cleavage rate [2] |
| --- | --- | --- |
| UCCACCUAGUGCUUGCAUAGUAUUUUCAAA | 0.0568 ± 0.012 | – |
| AGGACCUACAGCUUGCAUAGUAGUUUAGUUA | 0.47 ± 0.036 | 0.0209 ± 0.006 |
| UCGACCUACAGCUUGCAUAGUAUUAACAAA | 0.401 ± 0.044 | – |
| UCCUCGAACAGCUUGCAUAGUAUUUAGAAA | 0.474 ± 0.043 | 0.00694 ± 0.0025 |
| UCCACCUACACCUUGCAUAGAAUUUAGUUA | 0.337 ± 0.066 | 0.0107 ± 0.003 |
| AGGACGAUCAGCUUGCAUAGUAUUUAGUUA | 1.43 ± 0.068 | 0.0865 ± 0.016 |
| UCCUGGAACAGCUUGCAUAGUAUUUGGUUA | 0.781 ± 0.041 | 0.0538 ± 0.011 |
| UCGAGGUACAGCUUGCAUAGUAUUUAGUUA | 1.04 ± 0.066 | 0.0604 ± 0.0095 |
| UCGACCUACAGCUUGCAUAGUUAAUAGUUA | 0.122 ± 0.019 | 0.00697 ± 0.0029 |
| UCGACCUACAGCUGCAUAGUAUUUAGUUA | 1.3 ± 0.079 | 0.00665 ± 0.0025 |
| UCCUGGAACAGCUGGCAUAGUAUUUAGUUA | 0.759 ± 0.038 | 0.0271 ± 0.0057 |
| UCCUCCUACACCUAGCAUAGUAUUUAGUUA | 0.657 ± 0.057 | 0.0111 ± 0.0022 |
| UGGACCUACAGCCUGCAUAGUAUUUAGUUA | 1.34 ± 0.048 | 0.0741 ± 0.013 |
| UCCUCCUACAGCUUGCAUAGAAAUUAGUUA | 0.169 ± 0.019 | 0.00268 ± 0.0024 |
| UCCACCUACAGCUUGCAUAGUAUUUAGUUUA | 0.907 ± 0.047 | 0.0632 ± 0.014 |
| UCCUGGAUCAGCUUGGAUAGUAUUAAGUUA | 0.258 ± 0.033 | 0.0129 ± 0.0046 |
| AGGACCUACUGCUUGCAUAGUAUUUAGAUA | 0.471 ± 0.048 | 0.0411 ± 0.0086 |
| UCCUGGAUGUGCUUGGAUACUAUUUAGUUA | 0.031 ± 0.011 | 0.0033 ± 0.0029 |
| UGGACCUACAGCUUGCAUAGAAUUUACAAA | 0.29 ± 0.062 | – |
| AGGACCCACAGCUUGCAUAGUAUUUAGUUA | 1.47 ± 0.093 | 0.0682 ± 0.0093 |
| AGGCCUACAGCUUGCAUAGUAUUUAGUUA | 1.41 ± 0.075 | 0.107 ± 0.019 |
| UCCUGGAACAGCUUGCAUAGUAUCUUAGUUA | 0.777 ± 0.046 | 0.0258 ± 0.0072 |
| UCUACCUACAGCUUGCAUAGUAUUUAGUUA | 1.4 ± 0.043 | 0.0731 ± 0.013 |
| UCCUCCUUCAGCUUGCAUAGUAUUUAGUUA | 1.23 ± 0.036 | 0.0537 ± 0.0085 |
| UCCUCCUACAGCUCGCAUAGUAUUUAGUUA | 1.31 ± 0.051 | 0.0488 ± 0.0093 |
| UCGAGCUACAGCUUGCUUAGUAUUUAGUUA | 1.19 ± 0.053 | 0.0376 ± 0.0079 |
| UCCUGGUACAGCUUGCAUAGUAUUAUGAAA | 0.119 ± 0.037 | – |

| Sequence | pre-steady-state target cleavage rate [1] | pre-steady-state target cleavage rate [2] |
| --- | --- | --- |
| UCGACCAAGAGCUUGCAUAGUAUUUAGUUA | 0.954 ± 0.04 | 0.0547 ± 0.011 |
| UCCUGCUACAGCUCUGCAUAGUAUUUAGUUA | 0.851 ± 0.058 | 0.0138 ± 0.003 |
| UCCUGGUACUGCUUGCAUAGUAAUUAGUUA | 0.313 ± 0.047 | 0.0127 ± 0.0034 |
| UCCACCUACAGCUUGCAUGGUAUUUAGUUA | 1.3 ± 0.061 | 0.0488 ± 0.01 |
| AGGACCUACAGCUUGCAUAGUAUAUUCAAA | 0.419 ± 0.072 | – |
| UGGACCUACACCUUGCAUAGUAUUUUCAAA | 0.327 ± 0.05 | 0.00389 ± 0.0023 |
| AGGACCUACUGCAUGCAUAGUAUUUAGUUA | 1.3 ± 0.06 | 0.0566 ± 0.01 |
| UCGACCUACAGCUCGCAUAGUAUUUAGUUA | 1.55 ± 0.04 | 0.0682 ± 0.013 |
| UCCUGGAUGAGCUAGCAUAGUAUUUAGAAA | 0.124 ± 0.029 | – |
| UCGUGGUACAGCUUGCAUAGUAUUUAGAAA | 0.305 ± 0.029 | 0.00755 ± 0.0023 |
| UCCUGGAUGAGCUAGCAUAGUAUUUAGUUA | 0.617 ± 0.05 | 0.0107 ± 0.0036 |
| UGGACGAUCAGCUUGCAUAGUAUUUAGUUA | 1.47 ± 0.071 | 0.0852 ± 0.016 |
| AGGACCUACAGCUAGCAUAGUAUUUACAAA | 0.474 ± 0.071 | – |
| UCCUGGAUGUCCUUGCAUAGUUUUUACUUA | 0.00583 ± 0.0041 | – |
| UCCUGCUACCGCUUGCAUAGUAUUUAGUUA | 1.1 ± 0.1 | 0.0571 ± 0.011 |
| UCCACCUACAGCAUGCAUAGUAUUUAGAUA | 0.423 ± 0.045 | 0.00605 ± 0.0027 |
| UCCUGGAUCAGCUUGCAUAGUAUUUAGUUA [g2:g22:cont:t1A] | 1.36 ± 0.054 | 0.0516 ± 0.0097 |
| UCGACCUACAGCAUUGCAUAGUAUUUAGUUA | 1.19 ± 0.082 | 0.0581 ± 0.012 |
| UGGACCUACAGCUAGGAUAGUAUUUAGUUA | 1.39 ± 0.068 | 0.00938 ± 0.0019 |
| UGGACCUACAGCUUGCAUAGUUAUUUAGUUA | 0.0473 ± 0.0076 | 0.00533 ± 0.0021 |
| UCCUGGAAACAGCUUGCAUAGUAUUUAGUUA | 1.34 ± 0.051 | 0.0675 ± 0.012 |
| UCCUGGAUGUGCUUGCAUAGUAAUUAGUUA | 0.0816 ± 0.011 | 0.0162 ± 0.0045 |
| UCGAGCUACAGCUUGCAUAGUAUUUAGAUA | 0.443 ± 0.041 | 0.0206 ± 0.0046 |
| UCGACCUACAGCUUGCUAGUAUUUAGUUA | 0.219 ± 0.061 | – |
| UCCACCUACAGCUUGCAUAGUAUUUAGUUA [g2:g27:cont:t1A] | 0.987 ± 0.051 | 0.0744 ± 0.015 |
| UGGACCUAACAGCUUGCAUAGUAUUUAGUUA | 1.33 ± 0.061 | 0.0609 ± 0.01 |
